From PubChem BioAssay AID2284063 (EPA ToxCast) come the findings set out here.

Structures are written as SMILES. Inconclusive results are not listed. Calls of active or inactive are those of the source. How the source made its calls: active means hit-call score of the fitted dose curve at least 0.9, where 1 is the maximum; inactive means score below 0.9.

human BTK TK Kinase, BTK (gene 695), sequence (Q06187 whole entry, looked up): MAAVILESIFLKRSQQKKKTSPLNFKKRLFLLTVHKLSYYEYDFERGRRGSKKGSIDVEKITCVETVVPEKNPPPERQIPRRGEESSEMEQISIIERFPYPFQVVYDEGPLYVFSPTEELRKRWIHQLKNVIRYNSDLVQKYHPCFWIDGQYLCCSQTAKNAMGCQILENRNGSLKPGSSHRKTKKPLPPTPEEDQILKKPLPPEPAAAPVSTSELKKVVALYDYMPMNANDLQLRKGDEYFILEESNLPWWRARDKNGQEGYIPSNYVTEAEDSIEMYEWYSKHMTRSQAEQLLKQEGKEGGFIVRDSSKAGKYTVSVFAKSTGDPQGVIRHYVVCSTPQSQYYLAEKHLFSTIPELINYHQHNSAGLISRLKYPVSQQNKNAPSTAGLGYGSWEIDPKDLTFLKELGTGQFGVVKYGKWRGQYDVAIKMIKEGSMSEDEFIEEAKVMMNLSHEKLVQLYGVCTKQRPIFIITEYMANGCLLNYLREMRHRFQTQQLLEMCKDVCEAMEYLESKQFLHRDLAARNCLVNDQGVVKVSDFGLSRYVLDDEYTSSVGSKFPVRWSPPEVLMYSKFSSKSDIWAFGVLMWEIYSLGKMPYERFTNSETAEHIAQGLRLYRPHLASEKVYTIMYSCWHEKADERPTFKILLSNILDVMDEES

The assay addresses human BTK TK Kinase, BTK (gene 695) (UniProt Q06187). The assay can be described thus: ERF_TW_ENZ_hBTK: Eurofins (ERF) Enzymatic Radiometric [10 uM ATP] LeadHunter Assay for human BTK TK Kinase. How it is done: ERF_TW_ENZ_hBTK is a biochemical, single-readout assay that uses extracted gene-proteins in a cell-free assay. Measurements were taken 0.5 hour after chemical dosing in a 96-well plate. See BTK Human TK Kinase Enzymatic Radiometric Assay [10 uM ATP], Panlabs.ERF_TW_ENZ_hBTK is an assay component calculated from the ERF_TW_ENZ_hBTK assay. It is designed to measure enzyme activity using a type of enzyme reporter as detected by scintillation counting with radiometry technology.Data from the assay component ERF_TW_ENZ_hBTK was analyzed at the assay endpoint, ERF_TW_ENZ_hBTK, in the positive analysis fitting direction relative to DMSO as the negative control and baseline of activity. Using a type of enzyme reporter, loss-of-signal activity can be used to understand changes in enzymatic activity as they relate to gene BTK. To generalize the intended target to other relatable targets, this assay endpoint is annotated to the kinase intended target family, where the subfamily is tyrosine kinase (tk).
Human recombinant protein kinase BTK expressed in insect Sf21 cells is used. Test compound and/or vehicle is preincubated with 200 ng/ml enzymedouble dagger in modified HEPES buffer pH 7.4 for 15 minutes at 37C. […] An aliquot is removed and counted to determine the amount of [32P]Poly(Glu:Tyr) formed. […]
Take `O=C(/C=C/c1ccc(O)cc1)CC(=O)/C=C/c1ccc(O)cc1`: the AC50 (usually the concentration giving half of the maximal activity seen) was 6.13 µM (active).
